The values below come from PubChem BioAssay (NCATS).

Activity calls are given as the source filed them. No rule for the calls is given here.

Assay [1] in a line: Immunotoxin (HA22) sensitization/mitigation study. Vehicle arm (PBS) (AID 1159510). Conditions: cancer cells viability with PBS vehicle (HA22 study); series mostly up to 46.1 µM.
Assay [2] in a line: Immunotoxin (SS1P) sensitization/mitigation study. Vehicle arm (DMEM) (AID 1159513). To be noted: cell viability with vehicle (DMEM); series mostly up to 46.1 µM.
Potency is read from the fitted curve at half-maximal effect.

For `C1=CCOCc2cc(ccc2OCCN2CCCC2)Nc2nccc(n2)-c2cccc(c2)OCC1`, the Potency was 3.72 µM (active) in assay [1] and 2.64 µM (active) in assay [2].
As to `Nc1nc(Nc2ccc(S(N)(=O)=O)cc2)nn1C(=O)c1c(F)cccc1F`, the Potency in assay [1] was 0.833 µM (active); in assay [2] it was 3.72 µM (active).
Consider `CNc1nccc(-c2cccnc2Oc2cc(C(=O)Nc3cccc(C(F)(F)F)c3)ccc2C)n1`, for which the results for the Potency in assay [1] and in assay [2] were 14.8 µM (active) and 23.5 µM (active), respectively.
`Cc1ccc(C(N)=O)cc1Nc1nccc(-c2cn(C(C)C)c3cnccc23)n1`: the Potency in assay [1] was 2.64 µM (active); in assay [2] it was 7.43 µM (active).
Turning to `CC(C)c1ccc2c(c1)c(SC(C)(C)C)c(CC(C)(C)C(=O)O)n2Cc1ccc(Cl)cc1`, the Potency in assay [1] was 13.2 µM (active); in assay [2], 11.8 µM (active).
Regarding `CN1C(=O)C(Cc2c[nH]c3ccccc23)NC1=S` (configuration not stated), the Potency result in assay [1] and in assay [2] was “inactive” each time.
Turning to `Cn1cncc1[C@@](N)(c1ccc(Cl)cc1)c1ccc2c(c1)c(-c1cccc(Cl)c1)cc(=O)n2C`, the Potency in assay [1] was 11.8 µM (active); in assay [2], 20.9 µM (active).
For `Cc1cc(SCc2sc(-c3ccc(C(F)(F)F)cc3)nc2C)ccc1OCC(=O)O` the same measures were “inactive” and “inactive”.
With `CC(=O)Nc1sc2c(c1-c1nc3ccccc3s1)CNC2`, the figures for the Potency in assay [1] and in assay [2] were 16.6 µM (active) and 23.5 µM (active), respectively.
For the compound `O=C(Nc1ccc(OC(F)(F)F)cc1)c1sccc1NCc1ccnc2ccccc12`, the Potency in assay [1] and in assay [2] was 18.7 µM (active) each time.
In the case of `CC[C@H](CO)Nc1nc(NCc2ccccc2)c2ncn(C(C)C)c2n1`, the Potency in assay [1] was 20.9 µM (active); in assay [2], 23.5 µM (active).
In the case of `CC(C)(C)c1cc(C(=O)O)c(NC(=O)Nc2ccc3[nH]ncc3c2)s1`, the Potency result in assay [1] and in assay [2] was “inactive” in each case.
On to `Oc1cccc(-c2nc(N3CCOCC3)c3oc4ncccc4c3n2)c1`, for which the Potency is 0.264 µM (active) in assay [1] and 0.0935 µM (active) in assay [2].
For `CC(C)c1ccc(Cn2ccc3c4c(N)nc(NC5CC5)nc4ccc32)cc1` the same measures were 3.32 µM (active) and 0.935 µM (active).
On to `O=C(Nc1cc(C(F)(F)F)cc(C(F)(F)F)c1)c1cc(Cl)ccc1O`, for which the values for the Potency in assay [1] and in assay [2] were 0.166 µM (active) and 0.0662 µM (active), respectively.
On to `Cc1cc([C@@H](C)Nc2ccccc2C(=O)O)c2nc(N3CCOCC3)cc(=O)n2c1`, for which the Potency in assay [1] is 14.8 µM (active); in assay [2], 20.9 µM (active).
In the case of `CC1=C(CO)C(=O)O[C@@H]([C@@H](C)[C@H]2CC[C@H]3[C@@H]4C[C@H]5O[C@]56[C@@H](O)C=CC(=O)[C@]6(C)[C@@H]4CC[C@]23C)C1`, the Potency in assay [1] was 0.0743 µM (active); in assay [2], 3.72 µM (active).
As to `CCC1(Cc2ccc(N)cc2)CCC(=O)NC1=O` (configuration not stated), the Potency result in assay [1] and in assay [2] was “inactive” throughout.
Take `CCN(CC)CCCCNc1ncc2cc(-c3cc(OC)cc(OC)c3)c(NC(=O)NC(C)(C)C)nc2n1`: the Potency in assay [1] and in assay [2] was 20.9 µM (active) each time.
Consider `Cc1cccc(C=NNc2cc(N3CCOCC3)nc(OCCc3ccccn3)n2)c1`, for which the values for the Potency in assay [1] and in assay [2] were 4.69 µM (active) and 20.9 µM (active), respectively.
On the same counts, the results for `O=C(O)[C@@H](c1ccc(OCc2ccc3ccccc3n2)cc1)C1CCCC1` are “inactive” and “inactive”.
`CO[C@@H]1[C@H](N(C)C(=O)c2ccccc2)C[C@H]2O[C@]1(C)n1c3ccccc3c3c4c(c5c6ccccc6n2c5c31)C(=O)NC4`: the Potency was 0.469 µM (active) in assay [1] and 1.05 µM (active) in assay [2].
Take `Cn1cc(-c2[nH]c3cc(NC(=O)[C@H](N)C4CCCCC4)cc4c3c2C=NNC4=O)cn1`: the Potency in assay [1] was 0.59 µM (active); in assay [2], 1.87 µM (active).
For `COc1ccc(C=Cc2cc(OC)c(OC)c(OC)c2)cc1O` the same measures were “inactive” and 0.0019 µM (active).
In the case of `O=c1[nH]c(-c2ccc(C(F)(F)F)cc2)nc2c1CSCC2`, the Potency entry in assay [1] and in assay [2] was “inactive” each time.
As to `Cn1cc(-c2ccc3nnc(Sc4ccc5ncccc5c4)n3n2)cn1`, the Potency entry in assay [1] and in assay [2] was “inactive” in each case.
Consider `CC[C@@H](C(=O)O)C1CC[C@H](C)C([C@@H](C)[C@H](O)[C@H](C)C(=O)[C@H](CC)C2O[C@]3(C=C[C@@H](O)[C@]4(CC[C@@](C)(C5CC[C@](O)(CC)[C@H](C)O5)O4)O3)[C@H](C)C[C@@H]2C)O1` (some centres not stated), for which the figures for the Potency in assay [1] and in assay [2] were 0.0418 µM (active) and 20.9 µM (active), respectively.
Regarding `S=C(NCc1ccc2c(c1)OCO2)N1CCN(c2ncnc3c2oc2ccccc23)CC1`, the Potency in assay [1] is 18.7 µM (active); in assay [2], 0.372 µM (active).
Consider `CC(C)c1ccccc1Cc1cc(C(=O)Nc2ccc(S(=O)(=O)c3ccccc3C(C)(C)C)cc2)c(O)c(O)c1O`, for which the Potency in assay [1] is 0.743 µM (active); in assay [2], 3.72 µM (active).
Consider `CCN1CCN(Cc2ccc(-c3cc4c(N[C@H](C)c5ccccc5)ncnc4[nH]3)cc2)CC1`, for which the Potency was 16.6 µM (active) in assay [1] and 23.5 µM (active) in assay [2].
`Cc1ccc(C(=O)N(CCCN)[C@@H](c2nc3cc(Cl)ccc3c(=O)n2Cc2ccccc2)C(C)C)cc1`: the Potency is 0.0037 µM (active) in assay [1] and 0.0053 µM (active) in assay [2].
On to `CC(C)(C)COc1ccc(-n2cc(C(=O)O)cn2)cc1C#N`, for which, in assay [1], the Potency is 18.7 µM (active). For the same compound, the Potency result in assay [2] is “inactive”.
On to `CCN(CC)CCOc1ccc(Nc2ncc3cc(-c4c(Cl)cccc4Cl)c(=O)n(C)c3n2)cc1`, for which the Potency is 1.18 µM (active) in assay [1] and 0.332 µM (active) in assay [2].
For `CCOc1cc(N2CCC(O)CC2)ccc1Nc1ncc2c(n1)N(C)c1ccccc1C(=O)N2C`, the Potency was 13.2 µM (active) in assay [1] and 16.6 µM (active) in assay [2].
For `COC(=O)C1=C(C)NC(C)=C(C(=O)OCCCN2CCC(c3ccccc3)(c3ccccc3)CC2)[C@H]1c1cccc([N+](=O)[O-])c1`, the Potency in assay [1] is 16.6 µM (active); in assay [2], 26.4 µM (active).
Turning to `COc1nc(-c2ccc3c(c2)OCO3)n(-c2ccc(NC(=O)CSc3ccccc3)cc2)n1`, the Potency in assay [1] is 20.9 µM (active). In addition, the Potency result in assay [2] is “inactive”.
For `CS(=O)(=O)c1ccc(C(=O)Nc2ccc(Cl)c(-c3ccccn3)c2)c(Cl)c1` the same measures were “inactive” and “inactive”.
As for `Cc1c(C(=O)Nc2ccc(N3C[C@@H](C)O[C@@H](C)C3)nc2)cccc1-c1ccc(OC(F)(F)F)cc1`, the Potency was 20.9 µM (active) in assay [1] and 23.5 µM (active) in assay [2].
Turning to `c1ccc(-c2nn3c(c2-c2ccnc4cc(OCCN5CCOCC5)ccc24)CCC3)nc1`, in assay [1], the Potency was 26.4 µM (active). Moreover, in assay [2], the Potency entry is “inactive”.
On the same counts, the results for `CN(C)CCN(C)C(=O)c1ccc(NC(=O)Nc2ccc(-c3nc(N4CCOCC4)c4ccn(CC(F)(F)F)c4n3)cc2)cc1` are 1.48 µM (active) and 0.0264 µM (active).
`CCC=CC[C@H]1C(=O)CC[C@@H]1CC(=O)OC`: the Potency entry in assay [1] and in assay [2] was “inactive” each time.
Take `CC1(C)SCCN(S(=O)(=O)c2ccc(OCC#CCO)cc2)[C@@H]1C(=O)NO`: the Potency entry in assay [1] and in assay [2] was “inactive” in each case.
As to `COc1cc2c(Oc3ccc(-c4cnc(Nc5ccc(F)cc5)n(C)c4=O)cc3F)ccnc2cc1OCCCN1CCOCC1`, the values for the Potency in assay [1] and in assay [2] were 18.7 µM (active) and 20.9 µM (active), respectively.
On the same counts, the results for `O=C(C1CC1)N1CC[C@@H](Cn2c(-c3ccc(-c4ccc5occc5c4)cc3)nc3cnccc32)C1` are 20.9 µM (active) and 16.6 µM (active).
In the case of `COc1cc(Oc2ccnc3cc(OC)c(OC)cc23)ccc1NC(=O)NC(C)c1nccs1` (configuration not stated), the results for the Potency in assay [1] and in assay [2] were 16.6 µM (active) and 20.9 µM (active), respectively.
Take `CN(C)c1ccc(C2Nc3ccc4ccccc4c3C3=C2C(=O)CC(C)(C)C3)cc1Br` (configuration not stated): the values for the Potency in assay [1] and in assay [2] were 11.8 µM (active) and 18.7 µM (active), respectively.
As to `O=C(C=Cc1c(C(=O)O)[nH]c2cc(Cl)cc(Cl)c12)Nc1ccccc1`, the Potency result in assay [1] and in assay [2] was “inactive” throughout.
For `COc1cc(Nc2ncc(F)c(Nc3ccc4c(n3)NC(=O)C(C)(C)O4)n2)cc(OC)c1OC`, the Potency in assay [1] is 18.7 µM (active); in assay [2], 16.6 µM (active).
In the case of `CC=C1NC(=O)[C@H]2CSSCCC=C[C@H](CC(=O)N[C@H](C(C)C)C(=O)N2)OC(=O)[C@H](C(C)C)NC1=O`, the Potency in assay [1] was 0.0017 µM (active); in assay [2], 0.0019 µM (active).
On the same counts, the results for `CCn1c(-c2nonc2N)nc2cnc(Oc3cccc(NC(=O)c4ccc(OCCN5CCOCC5)cc4)c3)cc21` are 18.7 µM (active) and 7.43 µM (active).
As to `COc1cc2c(cc1OC)CN(CCc1ccc(NC(=O)c3cccc4c(=O)c5cccc(OC)c5[nH]c34)cc1)CC2`, the Potency in assay [1] was 18.7 µM (active). Besides, in assay [2], the Potency entry is “inactive”.
In the case of `Cc1cn2c(-c3cn[nH]c3)cnc2c(Nc2ccc(C(=O)N3CCNCC3)cc2F)n1`, the values for the Potency in assay [1] and in assay [2] were 18.7 µM (active) and 13.2 µM (active), respectively.
For `CCOC(=O)[C@@H](N)CCC(=O)N[C@@H](CSCc1ccccc1)C(=O)N[C@@H](C(=O)OCC)c1ccccc1` the same measures were 23.5 µM (active) and “inactive”.
On to `CN1CCN(c2ccc3nc(-c4c(N)c5c(F)cccc5[nH]c4=O)[nH]c3c2)CC1`, for which the Potency in assay [1] is 1.66 µM (active); in assay [2], 18.7 µM (active).
For `CC(C)C[C@H](NC(=O)CNC(=O)c1cc(Cl)ccc1Cl)B(O)O` the same measures were 0.0187 µM (active) and 0.118 µM (active).
As for `CS(=O)(=O)Oc1ccc2c(NC(N)=O)c(C(=O)c3ccc(Cl)cc3Cl)oc2c1`, the Potency result in assay [1] and in assay [2] was “inactive” each time.
Regarding `COc1c(Cl)cc2c([nH]c3cnccc32)c1NC(=O)c1cccnc1C`, the Potency entry in assay [1] and in assay [2] was “inactive” throughout.
In the case of `O=C1C(Cl)=C(NCCN2CCOCC2)C(=O)c2ncccc21`, the values for the Potency in assay [1] and in assay [2] were 2.35 µM (active) and 14.8 µM (active), respectively.
Take `OCCn1cc(-c2ccc3c(c2)CCC3=NO)c(-c2ccncc2)n1`: the Potency entry in assay [1] and in assay [2] was “inactive” in each case.
As to `COc1cc2ncnc(-n3nc(-c4ccccn4)nc3N)c2cc1OC`, the values for the Potency in assay [1] and in assay [2] were 3.72 µM (active) and 4.18 µM (active), respectively.
`O=C(C=Cc1cccc(S(=O)(=O)Nc2ccccc2)c1)NO`: the Potency in assay [1] is 0.264 µM (active); in assay [2], 0.833 µM (active).
For `Cc1[nH]nc2ccc(-c3cncc(OC[C@@H](N)Cc4ccccc4)c3)cc12` the same measures were 1.18 µM (active) and 1.32 µM (active).
Regarding `COC(=O)c1ccc2c(C(=Nc3ccc(N(C)C(=O)CN4CCN(C)CC4)cc3)c3ccccc3)c(O)[nH]c2c1`, the Potency in assay [1] was 0.209 µM (active); in assay [2], 1.18 µM (active).
Consider `C=C1C(=CC=C2CCC[C@]3(C)[C@@H]([C@H](C)C=C[C@H](C)C(C)C)CC[C@@H]23)C[C@@H](O)C[C@@H]1O`, for which the Potency in assay [1] is 20.9 µM (active). Moreover, in assay [2], the Potency entry was “inactive”.
With `COc1cccc2cc(-c3nc(C4CCC(C(=O)O)CC4)n4ncnc(N)c34)[nH]c12` (configuration not stated), the values for the Potency in assay [1] and in assay [2] were 6.62 µM (active) and 0.235 µM (active), respectively.
With `Cc1cc(Nc2cc(N3CCN(C)CC3)nc(C=Cc3ccccc3)n2)n[nH]1`, the Potency in assay [1] is 1.32 µM (active); in assay [2] it was 0.833 µM (active).
